Compound activity: PubChem, National Center for Advancing Translational Sciences (NCATS)
MARV entry inh = qHTS for inhibitors of binding or entry into cells for Marburg Virus; Marburg virus pseudotyped entry inhibition, cell reporter; Potency, µM (doses to about 37.8 µM), for the others: top-dose activity change, negative = inhibition, hits mostly inhibitors; 300,000 compounds, 1.8% hits; AID 540276, 2011; calls by dose curve; tested in HEK293 cells; also: potency is read from the fitted curve at half-maximal effect; % is scaled to controls: 0 for no effect and ±100 for the full control effect
Shiga inhibitor = A qHTS for Small Molecule Inhibitors of Shiga Toxin; Vero cells, Shiga toxin protein synthesis inhibition reporter; inhibition, % at 38.7 µM; 290,000 compounds, 9.2% hits; AID 2315, 2010; in the data active = inhibition mostly above about 28%, no sharp cut-off; inactive = mostly below about 43%; also: 0% is about no effect
Pf growth 48h = Primary qHTS for delayed death inhibitors of the malarial parasite plastid, 48 hour incubation; P. falciparum luciferase growth in erythrocytes, 48 h; Potency, µM (doses to about 28.7 µM), for the others: top-dose activity change, negative = inhibition, most hits filed as inhibitors; 310,000 compounds, 5.9% hits; also: potency is read from the fitted curve at half-maximal effect; % is scaled to controls: 0 for no effect and ±100 for the full control effect
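First compound was added to culture medium, then infected red cells at 0.1% parasitemia and 2% hematocrit (final). After incubation at 37 C under 5% CO2, luciferase detection reagent was dispensed and light output recorded.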
Lassa entry inh = qHTS for Inhibitors of binding or entry into cells for Lassa Virus. Lassa virus pseudotype entry inhibition, cell reporter. 300,000 compounds, 1.2% hits. Potency, µM (titrated, usually from 37.9 µM), for the others: at the top dose activity change, negative = inhibition, usual class: inhibitors; calls by dose curve; tested in HEK293 cells; also: potency is read from the fitted curve at half-maximal effect; % is scaled to controls: 0 for no effect and ±100 for the full control effect; nearly all actives have a fitted effect of over 50% in size
Pf growth 96h = Primary qHTS for delayed death inhibitors of the malarial parasite plastid, 96 hour incubation. P. falciparum luciferase reporter growth, 96 h. Potency, µM (series often up to 28.7 µM), for inactives: top-dose activity change, negative = inhibition, most hits filed as inhibitors. 320,000 compounds, 6.9% hits; also: potency is read from the fitted curve at half-maximal effect; % is scaled to controls: 0 for no effect and ±100 for the full control effect
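Plates of compound plus infected erythrocytes (2% hematocrit, 0.05% parasitemia final) incubate 96 hours, 37 C, 5% CO2. Detection reagent added; reduced luminescence from the parasites' luciferase reporter flags inhibition.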
Cycloheximide cs = Cycloheximide Counterscreen for Small Molecule Inhibitors of Shiga Toxin; cell reporter, cycloheximide protein synthesis inhibition counterscreen; max response, %; 300,000 compounds, 12% hits; AID 2314, 2010; in the data active = max response mostly above about 13%, no sharp cut-off; inactive = mostly below about 14%; also: read at 38.3 µM for the half of the compounds with a filed dose; 0% is about no effect
The depositor's hits bear a star; i = inactive; u = inconclusive; x = not tested or not shown; + = active, no number; [ ] = remark or other dose. Hits are enriched below; roughly 19% of the tested compounds scored in any of these assays. Unless noted, calls follow the shape of the dose curve; as a rule, active = well fitted inhibition curve with a large enough effect; inconclusive = small, poorly fitted or top-dose-only effect, or another doubt; inactive = no such curve, though single readings can be large or run the other way.

SMILES	MARV entry inh	Shiga inhibitor	Pf growth 48h	Lassa entry inh	Pf growth 96h	Cycloheximide cs
O=C(c1cc2ccccc2o1)N1CC=C(c2ccccc2)CC1	-8%[46.1 µM]	-4	43%	-2%	17%	6
CCOC(=O)C1(Cc2ccccc2)CCCN(Cc2cccc(C(C)=O)c2)C1 (centres undefined)	u	-10	u	6%[46.1 µM]	i	-5
NNC(=O)c1ccc(Cn2cc(Br)c(N)n2)cc1	-5%	18	47%	2%	0%	12*
CCCCCCCCCCOC(=O)Cn1c(COc2ccccc2OC)[n+](C)c2ccccc21	2.5µM*	-8	1.7µM*	u	u	-3
Clc1ccc2oc3c(Cl)ncnc3c2c1	0%	-8	5%	-25%[46.1 µM]	13%	-2
Cc1cccc(C(=O)OCC(=O)N2CC(=O)Nc3ccccc32)c1C	-23%	x	x	u	x	x
O=C(c1cccc(C(=O)N2CCN(c3ccccc3)CC2)c1)N1CCN(c2ccccc2)CC1	u	3	13µM*	u	x	-4
O=C(O)c1cc([N+](=O)[O-])c(NCc2cccnc2)c([N+](=O)[O-])c1	-2%[46.1 µM]	-15	9%	1%[46.1 µM]	41%	6
O=C1N/C(=N/Nc2ccccc2)S/C1=C\c1ccccc1	u	37	u	u	u	22*
CN1CCN(C(=O)COc2ccc(Oc3ccccc3)cc2)CC1	-17%[46.1 µM]	47	2%	5%	-1%	6
Cc1ccc(-n2nc3c(=O)n(CCCC(=O)N4CCC(C)CC4)nc(C)c3c2C)cc1	x	-6	u	x	-1%	-2
O=C(NCC(c1cccnc1)N1CCOCC1)Oc1ccccc1 (centres undefined)	8%	75*	99%	2%	-6%	24*
COc1cccc(=O)c2c(C)n(C)c(C)c12	4%	-6	6%	-3%	377%	1
CCc1ccc(N2C(=O)CN(Cc3ccccc3)C2=S)cc1	x	25	u	x	25%	9
COc1cc(-c2nnc(SCC(=O)c3cc(C)n(CC4CCCO4)c3C)o2)cc(OC)c1OC (centres undefined)	u	+	8.3µM*	u	-19%[5.75 µM]	64*
O=C(CSc1ncn[nH]1)N/N=C/c1ccc(Br)cc1	x	25	-12%	x	u	10
C/C(=N/NC(=O)c1ccco1)c1cccc(NC(=O)c2ccc(C)s2)c1	-39%	68*	66%	-39%	34%	56*
CCOC(=O)c1noc2ncnc(N3CCN(c4ccccc4OC)CC3)c12	x	x	x	6%[46.1 µM]	x	x
COc1ccc2nc(NC(=O)CCN3C(=S)NC(C)(C)CC3C)sc2c1 (centres undefined)	-1%	-2	19%	-10%	0%	10
Cc1ccc(S(=O)(=O)N2CCC(=O)N(C(COCc3cccc(C(F)(F)F)c3)Cc3ccccc3)CC2)cc1 (centres undefined)	u	-13	u	u	6.6µM*	-2
CCOc1ccc(C(c2nnnn2C(C)(C)C)N2CCN(C(=O)c3ccco3)CC2)cc1 (centres undefined)	15%[46.1 µM]	20	u	x	-20%	-2
Cn1c(=O)c2c(nc(NCc3ccc4c(c3)OCO4)n2Cc2ccccc2)n(C)c1=O	4%[46.1 µM]	-4	13µM*	u	-21%	-3
C/C(=N\NC(=O)c1ccccc1)c1ccc(-n2ccnc2)cc1	x	60*	6%	x	25%	37*
O=C(c1cc([N+](=O)[O-])ccc1N1CCCCC1)N1CCc2ccccc21	4.5µM*	-9	0%	u	u	-1
O=C(CCCOc1ccc(Cl)cc1Cl)N1CCc2ccccc2C1	-8%	-1	-6%	3%	u	2
SMILES	MARV entry inh	Shiga inhibitor	Pf growth 48h	Lassa entry inh	Pf growth 96h	Cycloheximide cs
Cc1ccc(Nc2c(-c3ccc(C)o3)nc3ncccn23)cc1	u	54*	-10%	-22%[46.1 µM]	5%	21*
CC1=C/C(=N\N=C2\NC(=O)C(CC(=O)Nc3ccccc3F)S2)CC(C)(C)C1 (centres undefined)	1%[46.1 µM]	-16	-16%	-26%	0%	-2
COc1ccccc1C(c1nnnn1C(C)(C)C)N1CCN(C(=O)c2ccco2)CC1 (centres undefined)	u	-7	4.7µM*	-10%	u	6
O=C(Nc1ccc2oc(-c3ccccc3F)nc2c1)c1cncc(Br)c1	19%	42*	8.3µM*	23%	x	25*
Cc1ccc(-n2nc3c(=O)n(CCCC(=O)NC4CCC(C)CC4)nc(C)c3c2C)cc1 (centres undefined)	4%[46.1 µM]	-8	u	32%[46.1 µM]	25%	12
O=C(COC(=O)c1ccco1)c1ccccc1	2%[46.1 µM]	112*	26%	17%[46.1 µM]	15%	48*
COc1cccc(Cl)c1NC(=O)N1CCN(c2ccnc3cc(Cl)ccc23)CC1	x	-4	u	x	u	-3
Cc1ccccc1OCC(=O)Nc1cccc(N(C)S(C)(=O)=O)c1	0%	+	14%	24%	x	15*
Cc1ccc2c(Cl)cc(Cl)c(O)c2n1	11µM*	-6	x	u	x	-4
Cc1ccc(NC(=O)/C(C#N)=C/c2ccc(C(C)C)cc2)cc1C	x	x	x	-5%[46.1 µM]	x	x
COc1ccc(C=CC(=O)c2cc(O)ccc2O)cc1	1%[46.1 µM]	x	x	u	x	x
CC(=O)N1N=C(c2cccc(Cl)c2)OC1c1ccc(C(C)C)cc1 (centres undefined)	22%	31	x	6%	1%	23*
C/C(=N\NC(=O)c1ccc(Br)cc1)c1cccc(NC(=O)c2cccnc2)c1	x	70	8%	x	-10%	13
O=C(Nc1ccc(Cl)c(Cl)c1)Nc1nnc(CSc2ccccc2)s1	10µM*	-9	4.7µM*	3.5µM*	31%	1
COc1ccc(NC(=O)CN2CCN(C(=O)c3ccco3)CC2)c(OC)c1	11%	-19	10µM*	-14%	-16%	-3
O=C1c2[nH]nc(-c3ccccc3O)c2C(c2cccc(Cl)c2)N1Cc1cccnc1 (centres undefined)	-19%[46.1 µM]	x	x	-27%[46.1 µM]	x	x
CSCCC(NC(=O)c1ccco1)C(=O)N1CCC(C(N)=O)CC1 (centres undefined)	24%	x	5%	6%	2%	x
CC(C)CC(=O)n1nc(-c2cccnc2)nc1NCc1ccc(F)cc1	1%[46.1 µM]	x	x	-2%[46.1 µM]	x	x
O=C(CCCN1C(=O)/C(=C/c2ccccc2Cl)SC1=S)NNC(=O)c1ccc(Cl)cc1	x	-5	u	x	-5%	-6
Cc1noc(C)c1C(=O)OCC(=O)c1cc(C)n(Cc2ccccc2Cl)c1C	u	63*	39%	u	x	45*
CC(=O)N1N=C(c2ccc([N+](=O)[O-])cc2)CC1c1ccccc1Cl (centres undefined)	u	-6	u	u	-27%	-2
COc1ccc(-n2nc3cc(C)c(NC(=S)NC(=O)c4ccccc4C)cc3n2)cc1	u	112*	60%	-5%	111%	30*
O=C(O)CCNc1nc(-c2ccccc2)c2cc(Br)ccc2n1	x	-8	26%	x	-24%	-3
